From the supplement of paper PMC9801561

System: Escherichia coli Nissle 1917
Test: DuctApe activity index of respiration/growth curve (0 no growth to 9 maximum) (index 0-9); higher = more growth / nutrient utilisation, active = 3 or more; extreme values may be limits of the assay
Settings: nutrient role: C-Source, carboxylic acid; incubation: 48 h, 37 °C
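Further: biolog PM4 phosphorus and sulfur plates, tetrazolium violet dye reduction read in the OmniLog every 15 min, kinetic curves scored by DuctApe, each plate run in triplicate.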

DuctApe activity index, active:
O=C(O)C[C@H](O)C(=O)O [L-Malic acid] 8.67

DuctApe activity index, inactive:
C/C(=C/C(=O)O)C(=O)O [Citraconic acid] 0
O=C1CC[C@@H](C(=O)O)O1 [a-Hydroxyglutaric acid-g-Lactone] 0
O=C(O)CC(CC(=O)O)C(=O)O [Tricarballylic acid] 0
N[C@@H](C(=O)O)[C@@H](O)[C@H](O)[C@H](O)CO [D-Glucosaminic acid] 2

Same assay, conditions: nutrient role: sole nitrogen source (pyruvate carbon); incubation: 48 h, 37 °C

DuctApe activity index, inactive:
NO [Hydroxylamine] 0
NCCN [Ethylenediamine] 0
CCCCN [N-Butylamine] 0

DuctApe activity index, active:
N[C@@H](Cc1c[nH]c2ccccc12)C(=O)O [L-Tryptophan] 4.67
Nc1[nH]cnc2ncnc1-2 [Adenine] 6.67

Same assay, conditions: nutrient role: sole phosphorus source (pyruvate carbon); incubation: 48 h, 37 °C

DuctApe activity index, active:
C=C(OP(=O)(O)O)C(=O)O [Phosphoenol Pyruvate] 9
Nc1ncnc2c1ncn2[C@@H]1O[C@H](COP(=O)(O)O)[C@@H](O)[C@H]1O [Adenosine 5`-Monophosphate] 8.67
NC(Cc1ccc(OP(=O)(O)O)cc1)C(=O)O (stereo in doubt) [O-Phospho-D-Tyrosine] 9
O=c1ccn([C@@H]2O[C@H](CO)[C@@H](OP(=O)(O)O)[C@H]2O)c(=O)[nH]1 [Uridine 3`-Monophosphate] 8.67
O=P(O)(O)OC(CO)CO [b-Glycerol Phosphate] 8.67
Nc1nc2c(ncn2[C@@H]2O[C@H](COP(=O)(O)O)[C@@H](O)[C@H]2O)c(=O)[nH]1 [Guanosine 5`-Monophosphate] 8.67
O=P(O)(O)O [Phosphate] 9

DuctApe activity index, inactive:
Nc1ccn([C@@H]2O[C@H](CO)[C@@H](OP(=O)(O)O)[C@H]2O)c(=O)n1 [Cytidine 3`-Monophosphate] 0
O=C(O)CP(=O)(O)O [Phosphono Acetic acid] 1.33

Same assay, conditions: nutrient role: sole sulfur source (pyruvate carbon); incubation: 48 h, 37 °C

DuctApe activity index, inactive:
CSC[C@H](N)C(=O)O [S-Methyl-L-Cysteine] 0.333

DuctApe activity index, active:
NCCS(=O)O [Hypotaurine] 8
C[S+]([O-])CC[C@H](N)C(=O)O (stereo partly drawn) [L-Methionine Sulfoxide] 7
CS(=O)(=O)O [Methane Sulfonic acid] 6.67
O=S(=O)(O)O [Sulfate] 7.33
